This passage reports Potency results from PubChem BioAssay (Tox21).

Inconclusive results are not listed. Entries that show only a call come without a potency. Some compounds were tested as several samples or in several runs, with calls that do not always agree. Active and inactive are the calls of the source. The call rests on the fitted dose curve; in most records, active means well fitted inhibition curve with a large enough effect in the repeat runs; inconclusive means weak or mixed curves; inactive means no such curve, though single readings can be large or run the other way.
Potency means the concentration at half of the fitted maximal effect.

Sequence of Estrogen receptor (Homo sapiens) (P03372 whole entry, looked up): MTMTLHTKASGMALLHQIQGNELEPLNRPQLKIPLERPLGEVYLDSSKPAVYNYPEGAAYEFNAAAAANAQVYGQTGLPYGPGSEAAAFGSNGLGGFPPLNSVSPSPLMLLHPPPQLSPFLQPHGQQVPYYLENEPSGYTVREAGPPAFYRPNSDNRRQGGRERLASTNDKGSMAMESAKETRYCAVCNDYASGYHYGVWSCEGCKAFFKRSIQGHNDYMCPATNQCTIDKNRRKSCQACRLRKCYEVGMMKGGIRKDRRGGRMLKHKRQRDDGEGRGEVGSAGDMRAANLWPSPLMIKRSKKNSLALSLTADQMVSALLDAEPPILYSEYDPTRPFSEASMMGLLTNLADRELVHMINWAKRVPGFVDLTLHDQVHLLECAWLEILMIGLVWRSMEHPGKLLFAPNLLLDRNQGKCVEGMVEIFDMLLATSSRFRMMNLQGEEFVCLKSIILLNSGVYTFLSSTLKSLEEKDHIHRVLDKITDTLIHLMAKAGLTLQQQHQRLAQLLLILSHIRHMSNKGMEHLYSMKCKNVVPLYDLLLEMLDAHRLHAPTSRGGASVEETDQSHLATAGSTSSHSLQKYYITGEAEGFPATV

For the experiment, the target named is Estrogen receptor (Homo sapiens) (UniProt P03372). As to the kind of experiment: qHTS assay to identify small molecule antagonists of the estrogen receptor alpha (ER-alpha) signaling pathway using the BG1 cell line in the presence of 0.1 nM 17-beta-estradiol (AID 1259244). Further: nearly all actives have a fitted effect of over 50% in size. The settings on record: VM7Luc4E2 (BG1) ERE-luciferase, antagonist mode, 0.1 nM E2, 22 h; series mostly up to 92.4 µM. The source says:
National Center for Advancing Translational Sciences [NCATS]
NIH Chemical Genomics Center [NCGC]
U.S. Environmental Protection Agency [EPA]
National Institutes of Environmental Health Sciences [NIEHS]
National Toxicology Program [NTP]
U.S. Food and Drug Administration [FDA]
Estrogen receptor (ER), a member of the nuclear hormone receptor plays an important role in development, metabolic homeostasis and reproduction. Two subtypes of ER, ER-alpha and ER-beta, have similar expression patterns with some uniqueness in both types. Endocrine disrupting chemicals (EDCs) and their interactions with steroid hormone receptors like ER causes disruption of normal endocrine function. Therefore, it is important to understand the effect of environmental chemicals in ER signaling pathway. For identifying ER antagonists, VM7Luc4E2 cell line was used to screen against Tox21 compound libraries.
VM7Luc4E2 cell line (provided by Denison MS, University of California) endogenously express full-length ER-alpha and is stably transfected with a plasmid containing four estrogen responsive elements (ERE) upstream of a luciferase reporter gene. The current screening for identification of ER-alpha inhibitors against Tox21 compound libraries used lower concentration (0.1 nM) of 17beta-Estradiol as a stimulator.
Tox21 Assay Protocol Summary:
VM7Luc4E2 cells were cultured in phenol red free assay medium containing 10% charcoal stripped FBS for 5 days prior to the assay. The cells were dispensed at 4,000 cells/well in 4 uL of assay medium into white wall/solid-bottom 1536-well plates (Corning Life Sciences, Corning, NY) using a Multidrop Combi (ThermoFisher Scientific, Waltham, MA) dispenser. After the assay plates were incubated at 37C and 5% CO2 for 24 hr, 23 nL of compounds dissolved in DMSO, positive controls or DMSO only was transferred to the assay plates by a Pintool station (Kalypsys, San Diego, CA). The transfer of compounds was followed by the addition of 1 uL of 0.1 nM (final concentration) agonist (17beta-Estradiol)/assay medium using a Flying Reagent Dispenser (FRD, Aurora Discovery, San Diego, CA). The plates were incubated at 37C and 5% CO2 for 22 hr. For luciferase reporter gene assay, 4 uL of ONE-Glo reagent (Promega Corporation, Madison, WI) was added to each well using the FRD and after 30 min incubation at room temperature luminescence intensity was measured using ViewLux plate reader (PerkinElmer, Shelton, CT).
`CNC(=O)Oc1ccc2c(c1)[C@]1(C)CCN(C)[C@@H]1N2C`: the Potency result was “inactive”.

With `CC(=O)OCc1ccco1`, the Potency entry is “inactive”.

For `CCCCCCC=O`, the Potency entry was “inactive”.

`C[Si]1(C)O[Si](C)(C)O[Si](C)(C)O[Si](C)(C)O1`: the Potency result was “inactive”.

As for `COc1ccc(N)c(C)c1`, the Potency result was “inactive”.

Turning to `O=C(O)c1ccc(C(=O)O)c(C(=O)O)c1`, the Potency entry is “inactive”.

Regarding `O=C1CCCC1`, the Potency result was “inactive”.

Turning to `O=C(O)c1ccccc1C(=O)O`, the Potency entry was “inactive”.

As to `O=S(=O)(O)c1ccc(N=Nc2c(O)ccc3cc(S(=O)(=O)O)ccc23)cc1`, the Potency entry is “inactive”.

As to `CC(C)(Oc1ccc(CCNC(=O)c2ccc(Cl)cc2)cc1)C(=O)O`, the Potency entry is “inactive”.

Consider `CCNc1cccc(C)c1`, for which the Potency entry was “inactive”.

`CCO[Si](CCCN)(OCC)OCC`: the Potency result is “inactive”.

As to `CCc1ccccc1CC`, the Potency entry was “inactive”.

Take `CCO[Si](CCC#N)(OCC)OCC`: the Potency result was “inactive”.

Turning to `OCc1ccccc1`, the Potency result is “inactive”.

Consider `CCCCCCCC=O`, for which the Potency result was “inactive”.

With `CCCCCCO`, the Potency entry was “inactive”.

`C=C(C)C(=O)OCC(C)C`: the Potency result is “inactive”.

Regarding `CCCCCCCO`, the Potency entry was “inactive”.

For `O=C(O)Cn1c(=O)n(Cc2ccc(Br)cc2F)c(=O)c2ccc(Cl)cc21`, the Potency result was “inactive”.

For the compound `CC(C)=CCl`, the Potency result was “inactive”.

With `CCNC(=S)NCC`, the Potency entry was “inactive”.

On to `Cc1ccc2ncccc2c1`, for which the Potency entry is “inactive”.

For the compound `CC(C)c1cccc(C(C)C)c1`, the Potency result is “inactive”.

On to `COCCCN`, for which the Potency result was “inactive”.

For the compound `O=[N+]([O-])c1ccc2nc[nH]c2c1`, the Potency entry is “inactive”.

With `Cc1ccc(S(=O)(=O)N=C=O)cc1`, the Potency entry is “inactive”.

On to `CC1(C)CC(N)CC(C)(CN)C1` (stereo not given), for which the Potency entry was “inactive”.

On to `O=C(O)c1ccc(S(=O)(=O)N(Cl)Cl)cc1`, for which the Potency is 38.8 µM (active) and inactive.

As for `CCCCOC(=O)c1ccc(N)cc1`, the Potency entry was “inactive”.

`Cc1ccc([N+](=O)[O-])cc1S(=O)(=O)O`: the Potency entry is “inactive”.

Regarding `CC(=O)c1ccc(O)cc1`, the Potency result was “inactive”.

In the case of `CCCCCCCCCCCCCCCCO`, the Potency entry was “inactive”.

Take `CC(CCO)CC(C)(C)C` (stereo not given): the Potency entry was “inactive”.

As for `Nc1ccc(Cl)c(N)c1`, the Potency entry was “inactive”.

For `CN(C)c1ccc(O)c2c1C[C@H]1C[C@H]3[C@H](N(C)C)C(=O)C(C(N)=O)=C(O)[C@@]3(O)C(=O)C1=C2O`, the Potency entry is “inactive”.

For the compound `O=C(OCC1CCC2OC2C1)C1CCC2OC2C1` (stereo not given), the Potency entry was “inactive”.

As to `Cc1ccc(C(C)C)c(O)c1`, the Potency entry is “inactive”.

`Nc1nc(N)nc(-c2ccccc2)n1`: the Potency entry is “inactive”.

As for `C=CC(C)CCCC(C)(C)O` (stereo not given), the Potency entry was “inactive”.
